Bioassay records: PubChem, National Center for Advancing Translational Sciences (NCATS)
Hits are enriched below; roughly 5.8% of the tested compounds scored in any of these assays.
KB-3-1 cytotox: KB-3-1 parental cell cytotoxicity. KB-3-1 viability, CellTiter-Glo ATP luminescence, 72 h. AID 1347075. Potency, µM (series often up to 46.1 µM), usual class: cytotoxic. 400,000 tested, 1.4% active; note: % is set by controls: 0 for no effect and ±100 for the full control effect; nearly all actives have a fitted effect of over 60% in size
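72 h, 37 °C compound treatment of KB-3-1 parental cells; CellTiter-Glo added, 10 min, luminescence read. Data corrected against DMSO-only plates and normalized before curve fitting.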
KB-V1 cytotox: kills drug-selected multidrug resistant KB-V1 cells; 400,000 tested, 3.4% active; Potency, µM (titrated, usually from 46.1 µM), usual class: cytotoxic; KB-V1 MDR cells viability, CellTiter-Glo, 72 h; AID 1347076; note: % is set by controls: 0 for no effect and ±100 for the full control effect; nearly all actives have a fitted effect of over 60% in size
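Cytotoxicity toward P-gp-expressing KB-V1 cells was determined as loss of CellTiter-Glo luminescence after 72 h at 37 degrees C. Compounds were tested in quantitative HTS format across a concentration range, with curves fitted to normalized data.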
PINK1 expr mod: changes PINK1 expression | PINK1 immunofluorescence, high-content cytometry, 24 h | 410,000 tested, 0.2% active | Potency, µM (doses to about 76.6 µM), for the others: at the highest dose activation (PINK1 increase), hits mostly activators; active = well fitted activation curve with a large enough effect; inconclusive = small, poorly fitted or top-dose-only effect; cell line not stated here; note: % of control where 0% means no effect; nearly all actives have a fitted effect of over 65% in size
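PINK1 protein level read as immunofluorescence by microplate cytometer in a fixed, stained stable cell line after 24 h exposure to five compound concentrations, with CCCP as control.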
12-LOX inh: blocks human arachidonate 12S-lipoxygenase; Potency, µM (series often up to 108 µM), for the others: top-dose activity change, negative = inhibition, actives largely listed as inhibitors; 580,000 tested, 1.1% active; purified 12hLO, xylenol orange hydroperoxide absorbance; P18054; note: % is set by controls: 0 for no effect and ±100 for the full control effect
Target sequence (P18054 whole entry, looked up): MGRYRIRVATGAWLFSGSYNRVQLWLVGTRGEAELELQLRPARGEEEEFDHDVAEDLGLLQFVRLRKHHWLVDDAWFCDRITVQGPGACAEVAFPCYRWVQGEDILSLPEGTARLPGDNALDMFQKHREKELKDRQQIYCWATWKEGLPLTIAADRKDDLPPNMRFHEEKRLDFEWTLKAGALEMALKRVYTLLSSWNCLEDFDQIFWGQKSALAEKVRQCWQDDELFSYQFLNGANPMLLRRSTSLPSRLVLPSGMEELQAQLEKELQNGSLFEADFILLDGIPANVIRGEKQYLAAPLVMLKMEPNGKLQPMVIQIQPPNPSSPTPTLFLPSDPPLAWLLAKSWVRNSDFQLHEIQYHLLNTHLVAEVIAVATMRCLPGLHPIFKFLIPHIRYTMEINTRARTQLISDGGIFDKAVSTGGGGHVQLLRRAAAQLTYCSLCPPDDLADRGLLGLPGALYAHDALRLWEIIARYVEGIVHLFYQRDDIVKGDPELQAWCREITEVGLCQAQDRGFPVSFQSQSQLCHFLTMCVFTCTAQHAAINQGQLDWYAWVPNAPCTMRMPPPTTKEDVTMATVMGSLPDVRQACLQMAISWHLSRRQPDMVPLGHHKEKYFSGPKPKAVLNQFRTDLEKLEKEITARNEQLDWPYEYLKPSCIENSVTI
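Purified human 12hLO (150 nM final) in 25 mM Hepes, 0.01% Triton X-100, pH 7.0 was preincubated 15 min at room temperature with compound. Then 40 uM arachidonic acid was added, 30 min. Hydroperoxide was read by Fe-XO absorbance ratio 573/405 nm.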
SW480 rerep: DNA re-replication induction in SW480 cells. SW480 DNA re-replication, Hoechst DNA content imaging, 48 h. Potency, µM (doses to about 46.1 µM), without a hit: at the top dose re-replication activation, hits mostly activators. 340,000 tested, 1.8% active; note: % of control where 0% means no effect; nearly all actives have a fitted effect of over 55% in size
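Treated cells incubate 48 hr (37 C, 5% CO2), are stained 40 min with Hoechst, and nuclear fluorescence is enumerated; a rise in nuclei with high DNA signal marks re-replication.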
MCF10A rereplic: inducers of DNA re-replication in MCF 10A breast cells; MCF 10A DNA re-replication, Hoechst nuclear intensity, 48 h; Potency, µM (top dose mostly 46.1 µM), for inactives: at the highest dose activity, positive = re-replication, usual class: activators; 350,000 tested, 2.9% active; AID 624296; note: % of control where 0% means no effect; nearly all actives have a fitted effect of over 50% in size
Starred values were filed as active, the others as inactive; [ ] = another dose, or the depositor's remark. Unless noted, calls come from the whole dose curve; as a rule, active = well fitted curve in the direction sought with a large enough effect; inconclusive = small, poorly fitted or top-dose-only effect, or another doubt; inactive = no such curve, though single readings can be large; an effect the other way counts as inactive or inconclusive. Potency is the fitted concentration of half-maximal effect.

For CCOc1ccc(CNC(=O)c2ccc(Sc3ccc(Cl)cc3)c(NC(C)=O)c2)cc1 the results were KB-3-1 cytotox inconclusive, KB-V1 cytotox 8.2µM*, PINK1 expr mod 1%, 12-LOX inh inconclusive, SW480 rerep 4% and MCF10A rereplic inconclusive.
Screening Cc1ccsc1CN(C)CC(=O)Nc1cccc(S(=O)(=O)N(C)c2ccccc2)c1 returned KB-3-1 cytotox inactive, KB-V1 cytotox inactive, PINK1 expr mod 0%, 12-LOX inh 20%, SW480 rerep 0% and MCF10A rereplic inconclusive.
COc1ccc(S(=O)(=O)N2CCCOC2CNC(=O)C(=O)NCCc2ccco2)cc1C (stereo unspecified) was read as KB-3-1 cytotox 6.5µM*, KB-V1 cytotox inactive, PINK1 expr mod 9%, 12-LOX inh 0%, SW480 rerep 18µM* and MCF10A rereplic inconclusive.
Screening COc1ccc(C(=O)NC2(C(F)(F)F)NC(=O)N(c3ccccc3)C2=O)cc1OC (stereo unspecified) returned 12-LOX inh -54%.
Screening CC(=O)/C=C/c1ccccc1Oc1c(F)c(F)nc(F)c1F returned KB-3-1 cytotox inconclusive, KB-V1 cytotox inactive, PINK1 expr mod inconclusive, 12-LOX inh -3%, SW480 rerep 18µM* and MCF10A rereplic 23µM*.
For CC(C(=O)Nc1ccc(O)cc1C(=O)O)N1C(=O)/C(=C\c2cccs2)SC1=S (stereo unspecified) the results were KB-3-1 cytotox inactive, KB-V1 cytotox inactive, PINK1 expr mod 3%, 12-LOX inh 32µM*, SW480 rerep 2% and MCF10A rereplic 5%.
For O=C(Cc1noc(C(=O)NC2CCCCC2)n1)Nc1cccc2ncccc12 the results were 12-LOX inh 11%.
Screening CCOC(=O)c1c(NC(=O)COc2ccc(CC)cc2)sc2c1CCCC2 returned KB-3-1 cytotox inactive, KB-V1 cytotox inactive, PINK1 expr mod -1% and 12-LOX inh -15%.
COc1ccc(F)cc1Nc1cnc2ccc(N(C)C)nn12 was read as 12-LOX inh -2%[176 µM].
`c1coc(-c2ccnc(-c3ccncc3)n2)c1` gave KB-3-1 cytotox inactive, KB-V1 cytotox inactive, PINK1 expr mod 2%, 12-LOX inh -7%, SW480 rerep -8% and MCF10A rereplic -5%.
Screening COc1ccc(-c2nc(N)nc(C)c2Oc2ccccc2Br)c(O)c1 returned KB-3-1 cytotox inconclusive, KB-V1 cytotox inconclusive, PINK1 expr mod -5%, 12-LOX inh 0%, SW480 rerep inconclusive and MCF10A rereplic 15µM*.
Screening CCOC(=O)c1sc2nc(C(C)N3CCCC3)[nH]c(=O)c2c1C (stereo unspecified) returned 12-LOX inh 35%.
Screening O=[N+]([O-])c1cccc(SSc2cccc([N+](=O)[O-])c2)c1 returned KB-3-1 cytotox inactive, KB-V1 cytotox inactive, PINK1 expr mod 2%, 12-LOX inh 2.5µM*, SW480 rerep 18µM* and MCF10A rereplic inconclusive.
CCc1ccc2oc(C(=O)Nc3c(C)cccc3C)cc(=O)c2c1 was read as 12-LOX inh 2%.
For Cc1ccc2nc(SCC(=O)N3CCC(C)CC3)nc(=O)n2c1 the results were KB-3-1 cytotox inactive, KB-V1 cytotox 18µM*, PINK1 expr mod 0%, 12-LOX inh 9%, SW480 rerep -11% and MCF10A rereplic -6%.
Clc1ccc(CN2C3=NCCCN3c3ccccc32)cc1Cl was read as KB-3-1 cytotox inconclusive, KB-V1 cytotox inconclusive, PINK1 expr mod 2%, 12-LOX inh -14%, SW480 rerep 10% and MCF10A rereplic 16µM*.
CCOC(=O)c1c(NC(=O)c2ccn(CC)n2)sc2c1CCCC2 was read as KB-3-1 cytotox inactive, KB-V1 cytotox inactive, PINK1 expr mod 10µM*, 12-LOX inh -3%, SW480 rerep inconclusive and MCF10A rereplic inconclusive.
N=c1c(C(=O)NCC2CCCO2)cc2c(=O)n3ccccc3nc2n1Cc1ccc(F)cc1 (stereo unspecified) was read as KB-3-1 cytotox inactive, KB-V1 cytotox inactive, PINK1 expr mod -1%, 12-LOX inh 10%, SW480 rerep 18µM* and MCF10A rereplic 9.2µM*.
`CC(C#N)OC(=O)c1cc(-c2cccs2)nc2ccccc12` (stereo unspecified) gave 12-LOX inh -14%.
Cc1cc(C(=O)CSc2n[nH]c(N)n2)c(C)n1-c1ccc(F)cc1 was read as KB-3-1 cytotox inconclusive, KB-V1 cytotox 16µM*, PINK1 expr mod 15%[38.3 µM], 12-LOX inh 0%, SW480 rerep -2% and MCF10A rereplic 6%.
CCn1c(=N)c(S(=O)(=O)c2ccccc2)cc2c(=O)n3ccccc3nc21 was read as KB-3-1 cytotox inactive, KB-V1 cytotox inactive, PINK1 expr mod 8%, 12-LOX inh -27%, SW480 rerep 2% and MCF10A rereplic 6.5µM*.
For Cc1ccc(N=CC=C2OC(C)(C)C(C)(C)O2)c(C)c1 the results were KB-3-1 cytotox inactive, KB-V1 cytotox inactive, PINK1 expr mod 2%, 12-LOX inh -24%, SW480 rerep 0% and MCF10A rereplic inconclusive.
Cc1nn(C)c(C)c1CCN(C)C(=O)C12CCCC=C1N(C1CCCC1)C(=O)CC2 (stereo unspecified) was read as 12-LOX inh 23%.
Screening CCOC(=O)c1c(NC(=O)COc2ncnc3ccccc23)sc(C(C)=O)c1C returned KB-3-1 cytotox inactive, KB-V1 cytotox inactive, PINK1 expr mod 1%, 12-LOX inh -8%, SW480 rerep -2% and MCF10A rereplic inconclusive.
Screening Cc1ccc(C(=O)NC(C)c2ccc(F)c(F)c2)s1 (stereo unspecified) returned 12-LOX inh 3%.
Screening Cc1cc(=O)n2cn[nH]c2n1 returned KB-3-1 cytotox inconclusive, KB-V1 cytotox inactive, PINK1 expr mod 1%, 12-LOX inh -20%, SW480 rerep -2% and MCF10A rereplic -14%.
CCCC(=O)N1CCN(c2ccc(NC(=O)c3cc4ccccc4o3)cc2Cl)CC1 was read as KB-3-1 cytotox inconclusive, KB-V1 cytotox inconclusive, PINK1 expr mod 5%, 12-LOX inh 120%, SW480 rerep 2% and MCF10A rereplic 6.5µM*.
